Assay outcomes (PubChem)
This is a sample that favours compounds with a hit; in the whole collection about 2.3% have one here.
ADAM17 inh: ADAM17 inhibition, QFRET primary screen; P78536; recombinant ADAM17, EDANS/DABCYL FRET peptide cleavage; inhibition, % at 6.95 µM; 0.83% of 370,000 active;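 active = inhibition above the mean of compounds lying between control limits plus 3 SD, set per campaign, cut at about 8.5% in these data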;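 note: 0% = DMSO-only wells as the low control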
ADAM10 inh: ADAM10 inhibition, QFRET primary screen. O14672. 0.62% of 370,000 active. recombinant ADAM10, EDANS/DABCYL FRET peptide cleavage, 3 h. inhibition, % at 7 µM;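 active = inhibition above a per-campaign cutoff equal to the mean of compounds falling between control-based bounds plus 3 SD, cut at about 20% in these data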;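 note: 0% = DMSO wells while the 100% control is not disclosed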
Target sequence (O14672 214-748 limits assumed): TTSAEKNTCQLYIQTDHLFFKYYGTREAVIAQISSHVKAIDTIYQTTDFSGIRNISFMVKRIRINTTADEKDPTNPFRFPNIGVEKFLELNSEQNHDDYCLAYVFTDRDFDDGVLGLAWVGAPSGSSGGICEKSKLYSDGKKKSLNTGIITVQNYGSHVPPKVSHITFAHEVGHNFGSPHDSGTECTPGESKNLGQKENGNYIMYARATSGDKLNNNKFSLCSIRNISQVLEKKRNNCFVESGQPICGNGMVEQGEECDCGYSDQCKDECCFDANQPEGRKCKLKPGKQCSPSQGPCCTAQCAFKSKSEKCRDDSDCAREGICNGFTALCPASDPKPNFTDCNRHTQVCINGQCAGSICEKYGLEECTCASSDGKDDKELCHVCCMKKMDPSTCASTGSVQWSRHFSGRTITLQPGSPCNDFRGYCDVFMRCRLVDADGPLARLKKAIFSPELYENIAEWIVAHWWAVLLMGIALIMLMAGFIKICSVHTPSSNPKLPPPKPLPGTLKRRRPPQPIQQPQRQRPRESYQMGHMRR
KLK7 zymogen act: proKLK7 (human) activation, primary screen | P49862 | 0.9% of 370,000 active | purified proKLK7, EDANS-DABCYL substrate fluorescence; 100% is mature enzyme control, 0% vehicle | AID 652039 | activation, % at 7 µM;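 active = activation above the mean of all tested compounds plus 3 SD, computed per campaign excluding outliers beyond control limits, cut at about 13% in these data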
V-ATPase pH: regulators of yeast V-ATPase proton transport. S. cerevisiae, pHLuorin cytosolic pH fluorescence. response, % at 10 µM. 0.37% of 350,000 active. AID 504577; in the data active = response mostly above about 7.3%, no sharp cut-off; inactive = mostly below about 5.4%; note: actives read high
ADAM10 confirm: confirmation of inhibitors of human ADAM10. inhibition, % at 6.95 µM. shares compounds with ADAM10 inh. ADAM10 QFRET peptide cleavage, EDANS fluorescence. 1% of 2,100 active;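 active = inhibition above about 20% chosen separately for each screening run, limit read from the data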;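 note: 0% = DMSO wells and 100% = marimastat wells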
ADAM17 ctr: ADAM17 inhibition, counter-screen for ADAM10 exosite hits; shares compounds with ADAM10 inh; ADAM17 QFRET peptide cleavage, EDANS fluorescence; inhibition, % at 6.95 µM; 0.5% of 2,100 active; AID 743214;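 active = mean triplicate inhibition above the solvent-only control wells' mean plus 3 SD, cut at about 12% in these data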;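 note: 0% = DMSO wells and 100% = marimastat wells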
ADAM10 ctr: counter-screen for ADAM17 exosite inhibitors: inhibitors of human ADAM10; shares compounds with ADAM17 inh; AID 743256; inhibition, % at 6.95 µM; 47% of 2,900 active; recombinant ADAM10, EDANS/DABCYL FRET peptide cleavage, 3 h;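 active = mean inhibition over the triplicate runs exceeds the activity threshold set in the earlier primary screen, cut at about 20% in these data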;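 note: 0% = DMSO wells and 100% = marimastat wells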
ADAM17 confirm: confirmation of inhibitors of human ADAM17 | 65% of 2,900 active | recombinant ADAM17, EDANS/DABCYL QFRET peptide cleavage | inhibition, % at 6.95 µM | shares compounds with ADAM17 inh | AID 743257;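 active = mean inhibition across replicates above the hit cutoff set in the primary screen, cut at about 8.5% in these data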;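 note: 0% = DMSO wells and 100% = marimastat wells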
The depositor's hits bear a star; . = no result given.

SMILES | ADAM17 inh | ADAM10 inh | KLK7 zymogen act | V-ATPase pH | ADAM10 confirm | ADAM17 ctr | ADAM10 ctr | ADAM17 confirm
O=C(Nc1cc(Oc2ccccc2)cc([N+](=O)[O-])c1)C12CC3CC(C1)CC(n1cnc(Cl)n1)(C3)C2 | 9.7* | 21.9* | 0.0 | -3.6 | 8.2 | 2.9 | 28.4* | 11.2*
O=C(NCc1cccs1)C1CCN(S(=O)(=O)c2cccs2)CC1 | -2.1 | 10.3 | 0.2 | 0.9 | . | . | . | .
CCC(=O)Nc1cc(-c2nn(C)c(=O)c3ccccc23)ccc1OC | 5.0 | 1.5 | -0.4 | -2.0 | . | . | . | .
C[C@H]1CN(C(=O)OC(C)(C)C)CCN1c1ccc(Br)c(C#N)c1 | -7.4 | -27.4 | 0.3 | . | . | . | . | .
COc1ccc(-c2c(C(F)(F)F)oc3c(CN4CCN(C)CC4)c(O)ccc3c2=O)cc1 | -11.0 | -29.0 | 9.8 | 3.3 | . | . | . | .
COc1ccc(C2CC(c3ccccc3)=NN2C(=O)COC(=O)c2cccnc2Cl)cc1 (stereo not given) | 8.9* | 19.9* | 0.8 | -3.8 | 5.2 | 1.1 | 13.8 | 9.3*
O=C(Nc1cccc(Cl)c1)Nc1cccc(Cl)c1 | 2.7 | 5.0 | -0.4 | -7.2 | . | . | . | .
COc1ccc(-c2cc(-c3nnc(SCC(=O)Nc4cccc(Cl)c4C)n3N)[nH]n2)cc1 | 1.9 | -7.8 | -0.2 | . | . | . | . | .
COc1ccc(S[C@]2(C(=O)N3CCOCC3)CC(=O)N[C@@H]2c2ccc(OC)cc2)cc1 | -1.9 | 4.4 | -0.4 | . | . | . | . | .
Oc1ccccc1CN(Cc1ccco1)CC(O)COCc1ccc(Cl)cc1 (stereo not given) | 8.6 | 23.1* | -0.5 | -0.2 | 3.5 | 1.3 | . | .
Cc1cc(C(O)c2ncc(-c3ccc(Oc4ccccc4)cc3)[nH]2)ccc1F (stereo not given) | 13.0* | 20.9* | 0.1 | . | 10.1 | 3.0 | 37.5* | 15.5*
CC1CCN(C(=O)COC(=O)c2ccccc2NC(=O)c2ccco2)CC1 | -27.6 | -61.5 | 0.2 | 3.5 | . | . | . | .
O=C(NC(=S)Nc1ccc(S(=O)(=O)Nc2nccs2)cc1)c1ccc(F)c(F)c1 | 10.9* | 23.9* | -0.1 | 2.4 | 4.0 | 0.9 | 12.4 | 5.6
C/C(=N\NC(=O)c1ccncc1)c1cc2ccccc2oc1=O | -1.6 | 0.8 | 0.1 | 2.5 | . | . | . | .
CCn1c2c(c3cc(OCC(C)C)ccc31)CCCC2=O | -10.2 | -27.4 | -12.1 | 0.4 | . | . | . | .
O=[N+]([O-])c1cncc2[nH]cnc12 | 0.0 | -0.3 | 0.0 | . | . | . | . | .
COC(=O)C1=C(C)N(Cc2ccccc2C(F)(F)F)C(=NCc2ccccc2C(F)(F)F)NC1c1cccc(C(F)(F)F)c1 (stereo not given) | 0.6 | -7.6 | -0.4 | . | . | . | . | .
CC(=O)c1cccc(-c2ccc3c(c2)C(C)(Cc2ccccc2C#N)C(=O)N3)c1 (stereo not given) | -1.9 | -1.4 | -0.6 | . | . | . | . | .
CCc1nc2ccc(C(=O)Nc3cc(-c4ccccc4)ccc3OC)cn2c1N(C)Cc1nccs1 | 11.0* | 27.3* | -2.5 | . | 6.4 | 2.0 | 19.7 | 14.7*
CC(=O)Oc1ccc(C(=O)Nc2cccc(C(=O)c3ccc(C)c(C)c3)c2)cc1 | 16.4* | 32.3* | 0.5 | -2.2 | 5.7 | 1.7 | 14.0 | 12.1*
CCN(CC)S(=O)(=O)c1cc([N+](=O)[O-])ccc1NNC(=O)Nc1ccccc1OC | 10.0* | 26.3* | 0.6 | 11.6 | 1.4 | 0.1 | 7.7 | 7.2
COc1ccc(N2C[C@@]3(O)CC[C@@H](O)[C@@H](OC)[C@@H]3[C@@]2(C)[C@H](O)CC=C(C)C)cc1 | -2.9 | -4.9 | 0.4 | . | . | . | . | .
CCOc1ccc(C(Nc2cccnc2)c2cc(Cl)c3cccnc3c2O)cc1 (stereo not given) | 14.7* | 21.7* | -0.3 | -2.3 | 45.0* | 15.2* | 49.1* | 27.8*
Cc1ccc(S(=O)(=O)NC2c3cccc4cccc(c34)C2Sc2nc(C)cc(C)n2)cc1 (stereo not given) | 7.1 | 20.0* | -0.6 | 1.8 | 7.5 | 2.4 | . | .
CC(C)(C)S(=O)N1Cc2cc(C(=O)NCC(F)(F)F)nc(-c3cccc(-c4cccc(F)c4)c3)c2[C@H]1CCO (stereo not given in full) | 10.1* | 17.1 | 0.4 | . | . | . | 20.3* | 11.3*
SMILES | ADAM17 inh | ADAM10 inh | KLK7 zymogen act | V-ATPase pH | ADAM10 confirm | ADAM17 ctr | ADAM10 ctr | ADAM17 confirm
O=C(NCCCc1ccccc1)[C@H](Cc1ccccc1)NC1(C(=O)NCCc2c[nH]c3ccccc23)CCOCC1 | 5.0 | 15.1 | . | . | . | . | . | .
Cc1ccc(NS(=O)(=O)c2ccc(NC(=O)c3ccc(Br)o3)cc2)c(C)c1 | 10.5* | 23.4* | 0.9 | -4.8 | 6.4 | 1.6 | 31.9* | 15.2*
CN(Cc1ccccc1)C(=O)OCc1cn(Cc2cccc(F)c2)nn1 | -2.1 | -3.4 | 0.4 | . | . | . | . | .
O=C(CNc1ccc(C(F)(F)F)cc1)Nc1cccc(S(=O)(=O)N2CCCCC2)c1 | 9.8* | 21.8* | 0.4 | 5.2 | 7.3 | 1.9 | 54.4* | 26.9*
CN(CC(=O)Nc1cccc(F)c1)CC(=O)Nc1cccc(S(=O)(=O)N2CCCCCC2)c1 | 16.4* | 35.7* | -0.2 | 3.0 | 0.5 | 0.0 | 23.4* | 14.0*
O=C(CSc1nnc(-c2cccnc2)n1Cc1ccco1)Nc1ccc(Cl)c(Cl)c1 | 3.8 | 4.9 | 0.2 | . | . | . | . | .
O=S(=O)(NC1CCCCCCC1)c1ccc(F)cc1 | -5.0 | -7.6 | 0.0 | -0.3 | . | . | . | .
C#CCN(Cc1cccc(F)c1)C(=O)c1nnc2c3cc(F)ccc3n(S(=O)(=O)c3ccc(OC)cc3)c2n1 | 3.6 | -4.1 | 0.2 | . | . | . | . | .
O=C(CNc1cc(S(=O)(=O)N2CCCC2)ccc1OCC(F)(F)F)Nc1ccc(SC(F)F)cc1 | 16.2* | 19.9* | 0.7 | -1.3 | 0.8 | 2.2 | 35.0* | 20.4*
CC(C)CC(NC(=O)OCc1ccccc1)C(=O)NCC(=O)NCC(=O)OCc1ccccc1 (stereo not given) | 0.3 | 4.1 | -0.1 | . | . | . | . | .
Cc1ccc2nc(NCCC(=O)O)nc(-c3ccccc3)c2c1 | -19.1 | -69.8 | 2.1 | -3.0 | . | . | . | .
COC(=O)CC[C@@H](/C=C/C(=O)OC(C)(C)C)Sc1ccc(C(C)(C)C)cc1 | 0.2 | 2.3 | -0.5 | . | . | . | . | .
CCn1c2c(c3cc(Br)ccc31)CCC/C2=N\O | 9.5* | 15.8 | -0.6 | 7.9 | . | . | 0.5 | 5.6
